# Values without a mark were called inactive. Results filed as inconclusive are left out. Where a call stands in place of a potency, no number is given. Activity calls are given as the source filed them. Unless noted, the call rests on the fitted dose curve; in most records, active means well fitted curve in the direction sought with a large enough effect in the repeat runs; inconclusive means weak or mixed curves; inactive means no such curve, though single readings can be large; an effect the other way counts as inactive or inconclusive.
# Assays:
# [1] = qHTS assay to identify small molecule antagonists of the estrogen related receptor signaling pathway with the pleiotropic PPARgamma coactivator (PGC) from Tox21 10K library - cell viability counter screen (AID 1224840; active means well fitted cell-killing curve with a large enough effect in the repeat runs, not every such curve was filed as active; further: nearly all actives have a fitted effect of over 40% in size)
# How it was run: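 Following seeding of 2,000 PGC/ERR cells/well and 6 hours' incubation, test compounds were delivered in DMSO. The plates then sat 17.5 hours at 37 C before a fluorogenic live-cell protease reagent (CellTiter-Fluor) was read after 30 min.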
# [2] = target: Thyrotropin receptor (Homo sapiens) (UniProt P16473); assay: qHTS assay to identify small molecule agonists of the thyroid stimulating hormone receptor (TSHR) signaling pathway (AID 1224843; calls by dose curve; further: nearly all actives have a fitted effect of over 45% in size)
# How it was run: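 TSHR-HEK293 cells in agonist mode, 30 min room-temperature step, then cAMP measured by competitive HTRF (cAMP-d2 with anti-cAMP cryptate) after 1 h at room temperature. Tested at 15 concentrations in triplicate.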
# [3] = qHTS assay to identify small molecule agonists of the hypoxia (HIF-1) signaling pathway - cell viability counter screen (AID 1224844; calls by dose curve; further: nearly all actives have a fitted effect of over 50% in size)
# How it was run: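 Cells (HRE-bla ME-180, 2,000 per well) sat 5 hrs at 37C, got compound for 17 hrs, were read for CCF4-AM FRET, and were finally lysed with CellTiter-Glo for a 30 min room-temperature luminescence read.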
# [4] = qHTS assay to identify small molecule agonists of H2AX (AID 1224845; active means well fitted activation curve with a large enough effect in the signal ratio in the repeat runs, not every such curve was filed as active; the % refers to the signal ratio)
# How it was run: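 Wild-type CHO-K1 cells, plated overnight, exposed 3hr at 37C to 15 concentrations (0.76% DMSO final). Lysed, then HTRF anti-pH2AX (S139) cryptate and anti-H2AX-d2 antibodies, 24 hr room temperature; 665/620 nm emission read.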
# [5] = qHTS assay to identify small molecule agonists of the hypoxia (HIF-1) signaling pathway (AID 1224846; active means well fitted activation curve with a large enough effect in the signal ratio in the repeat runs, not every such curve was filed as active; the % refers to the signal ratio)
# How it was run: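 A low-serum medium (0.5% dialyzed FBS) holding 2,000 HRE-bla ME-180 cells per well is preincubated for 5 hrs, dosed with compounds by pintool, and kept a further 17 hrs at 37C, 5% CO2 before CCF4-AM FRET detection of beta-lactamase.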
# [6] = qHTS assay to identify small molecule agonists of H2AX - cell viability counter screen (AID 1224847; calls by dose curve; further: top concentration of the series differs between compounds; nearly all actives have a fitted effect of over 30% in size)
# How it was run: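 Counter-screen for viability: CellTiter-Glo ATP luminescence read after 3 h compound treatment (15-point titration, 0.76% DMSO final) of CHO-K1 cells at 37C, with 30 min room-temperature reagent incubation.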
# [7] = qHTS RealTime-Glo MT Cell Viability Assay in HepG2 cells - 24 hour (AID 1224867); further: nearly all actives have a fitted effect of over 50% in size
# How it was run: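 Luminescence read-out: viable HepG2 cells reduce a prosubstrate to a NanoLuc substrate, giving a signal proportional to live cell number. Reads taken at 0, 8, 16, 24, 32 and 40 h of compound exposure at 37 C.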
# [8] = qHTS RealTime-Glo MT Cell Viability Assay in HEK293 cells - 32 hour (AID 1224868); further: top concentration of the series differs between compounds; nearly all actives have a fitted effect of over 50% in size
# How it was run: (§1)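 Nonlytic real-time viability readout: viable cells convert prosubstrate to NanoLuc substrate, giving luminescence proportional to live cell number. HEK293, 600 cells/well, compound added after 5 h, continuous culture at 37 C.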
# [9] = A CellTox Green Cytotoxicity Assay to monitor cytotoxicity in HEK293 cells - 0 hour (AID 1224869); further: nearly all actives have a fitted effect of over 50% in size
# How it was run: (§2)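 Fluorescence intensity, read at 0, 8, 16, 24, 32 and 40 h of compound treatment, reflected dye binding to DNA of dead HEK293 cells; compounds (23 nL, DMSO) were added 5 h after plating cells with reagent.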
# [10] = qHTS RealTime-Glo MT Cell Viability Assay in HepG2 cells - 40 hour (AID 1224870); further: nearly all actives have a fitted effect of over 50% in size
# How it was run: (§3)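 HepG2 cells (600/well) mixed with RealTime-Glo MT reagent, settled 5 h at 37 C/5% CO2 before compound addition. Nonlytic NanoLuc luminescence from viable-cell prosubstrate reduction read repeatedly during 40 h treatment at 37 C.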
# [11] = A CellTox Green Cytotoxicity Assay to monitor cytotoxicity in HEK293 cells - 40 hour (AID 1224871); further: nearly all actives have a fitted effect of over 45% in size; further: potency means the concentration at half of the fitted maximal effect
# How it was run: as §2
# [12] = qHTS RealTime-Glo MT Cell Viability Assay in HepG2 cells - 8 hour (AID 1224873); further: nearly all actives have a fitted effect of over 55% in size
# How it was run: as §3
# [13] = qHTS RealTime-Glo MT Cell Viability Assay in HEK293 cells - 40 hour (AID 1224874); settings: RealTime-Glo luminescence; max response: stronger effect = lower value; further: nearly all actives have a fitted effect of over 50% in size
# How it was run: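 Viable HEK293 cells reduce a cell-permeant prosubstrate; the product diffuses out and is consumed by NanoLuc in the medium to give light. Compounds went in after a 5 h incubation and plates were read over the treatment course.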
# [14] = A CellTox Green Cytotoxicity Assay to monitor cytotoxicity in HepG2 cells - 16 hour (AID 1224876); further: nearly all actives have a fitted effect of over 45% in size
# How it was run: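 Using 1536-well format, dye-containing HepG2 suspension was seeded, allowed 5 h at 37 C/5% CO2, dosed by pintool with compounds, positive and negative controls, and imaged for fluorescence across 40 h.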
# [15] = qHTS RealTime-Glo MT Cell Viability Assay in HEK293 cells - 16 hour (AID 1224872)
# How it was run: as §1
# [16] = A CellTox Green Cytotoxicity Assay to monitor cytotoxicity in HEK293 cells - 24 hour (AID 1224875); further: nearly all actives have a fitted effect of over 45% in size; further: potency means the concentration at half of the fitted maximal effect; on activity change: series mostly up to about 77 µM
# How it was run: as §2
# Chain of Thyrotropin receptor (Homo sapiens) (P16473 whole entry, looked up): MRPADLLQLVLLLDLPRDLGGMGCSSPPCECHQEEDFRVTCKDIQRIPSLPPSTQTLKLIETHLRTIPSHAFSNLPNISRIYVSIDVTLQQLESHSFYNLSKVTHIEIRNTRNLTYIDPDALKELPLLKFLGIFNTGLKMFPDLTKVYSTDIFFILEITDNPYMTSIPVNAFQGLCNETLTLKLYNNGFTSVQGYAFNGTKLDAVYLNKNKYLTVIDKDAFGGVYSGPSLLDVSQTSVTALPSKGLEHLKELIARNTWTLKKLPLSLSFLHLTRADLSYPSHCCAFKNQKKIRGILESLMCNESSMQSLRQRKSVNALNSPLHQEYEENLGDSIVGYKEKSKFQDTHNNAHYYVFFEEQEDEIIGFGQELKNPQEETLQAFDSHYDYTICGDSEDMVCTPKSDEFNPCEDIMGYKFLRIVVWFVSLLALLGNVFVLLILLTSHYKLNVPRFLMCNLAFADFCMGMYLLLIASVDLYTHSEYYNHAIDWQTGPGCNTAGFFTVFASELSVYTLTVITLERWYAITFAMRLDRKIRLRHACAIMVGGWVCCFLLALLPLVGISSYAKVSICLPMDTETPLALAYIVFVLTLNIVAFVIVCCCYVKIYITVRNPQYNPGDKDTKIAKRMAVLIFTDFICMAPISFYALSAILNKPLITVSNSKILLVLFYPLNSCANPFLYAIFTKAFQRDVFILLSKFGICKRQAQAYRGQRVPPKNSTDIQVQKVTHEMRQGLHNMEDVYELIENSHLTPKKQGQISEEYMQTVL
smiles,measurement,setting,value
CCN(CC)CCN,outcome,[1],inactive
same,outcome,[2],inactive
same,outcome,[3],inactive
same,outcome,[4],inactive
same,outcome,[5],inactive
same,outcome,[6],inactive
same,outcome,[7],inactive
same,Potency,[8],inactive
same,Potency,[9],inactive
same,outcome,[10],inactive
same,Potency,[11],inactive
same,outcome,[12],inactive
same,max response,[13],2.52%
same,Potency,[14],inactive
O=C(O)CONC(=O)c1ccccc1,outcome,[1],inactive
same,outcome,[2],inactive
same,outcome,[3],inactive
same,outcome,[4],inactive
same,outcome,[5],inactive
same,outcome,[6],inactive
same,outcome,[7],inactive
same,Potency,[8],inactive
same,Potency,[9],inactive
same,outcome,[10],inactive
same,Potency,[15],inactive
same,outcome,[12],inactive
same,max response,[13],1.73%
same,Potency,[16],inactive
same,Potency,[14],inactive
CNCCS(=O)(=O)O,outcome,[1],inactive
same,outcome,[2],inactive
same,outcome,[3],inactive
same,outcome,[4],inactive
same,outcome,[5],inactive
same,outcome,[6],inactive
same,outcome,[7],inactive
same,Potency,[8],inactive
same,Potency,[9],inactive
same,outcome,[10],inactive
same,Potency,[11],inactive
same,outcome,[12],inactive
same,max response,[13],4.21%
same,Potency,[16],inactive
same,Potency,[14],inactive
O=C1OCCO1,outcome,[1],inactive
same,outcome,[2],inactive
same,outcome,[3],inactive
same,outcome,[4],inactive
same,outcome,[5],inactive
same,outcome,[6],inactive
same,outcome,[7],inactive
same,Potency,[8],inactive
same,Potency,[9],inactive
same,outcome,[10],inactive
same,Potency,[11],0.291 µM (active)
same,outcome,[12],inactive
same,max response,[13],1.36%
same,Potency,[16],inactive
same,Potency,[14],inactive
CCC(C)C(=O)OCCc1ccccc1 (configuration not stated),outcome,[1],inactive
same,outcome,[2],inactive
same,outcome,[3],inactive
same,outcome,[4],inactive
same,outcome,[5],inactive
same,outcome,[6],inactive
same,outcome,[7],inactive
same,Potency,[8],inactive
same,Potency,[9],inactive
same,outcome,[10],inactive
same,outcome,[12],inactive
same,max response,[13],-0.807%
same,Potency,[16],inactive
same,Potency,[14],inactive
C=CCCCCCCCCC(=O)OCCCC,outcome,[1],inactive
same,outcome,[2],inactive
same,outcome,[3],inactive
same,outcome,[4],inactive
same,outcome,[5],inactive
same,outcome,[6],inactive
same,outcome,[7],inactive
same,Potency,[8],inactive
same,Potency,[9],inactive
same,outcome,[10],inactive
same,Potency,[15],inactive
same,outcome,[12],inactive
same,max response,[13],7.61%
same,Potency,[14],inactive
CCCCOC(=O)[C@H](C)O,outcome,[1],inactive
same,outcome,[2],inactive
same,outcome,[3],inactive
same,outcome,[4],inactive
same,outcome,[5],inactive
same,outcome,[6],inactive
same,outcome,[7],inactive
same,Potency,[8],inactive
same,Potency,[9],inactive
same,Potency,[11],inactive
same,Potency,[15],inactive
same,outcome,[12],inactive
same,max response,[13],1.9%
same,Potency,[16],inactive
same,Potency,[14],inactive
Cc1c(N)cccc1Cl,outcome,[1],inactive
same,outcome,[2],inactive
same,outcome,[3],inactive
same,outcome,[4],inactive
same,outcome,[5],inactive
same,outcome,[6],inactive
same,outcome,[7],inactive
same,Potency,[8],inactive
same,Potency,[9],inactive
same,outcome,[10],inactive
same,Potency,[15],inactive
same,outcome,[12],inactive
same,max response,[13],5.05%
same,Potency,[16],inactive
same,Potency,[14],inactive
Cn1c(=O)c2[nH]c(Br)nc2n(C)c1=O,outcome,[1],inactive
same,outcome,[2],inactive
same,outcome,[3],inactive
same,outcome,[4],inactive
same,outcome,[5],inactive
same,outcome,[6],inactive
same,outcome,[7],inactive
same,Potency,[8],inactive
same,Potency,[9],inactive
same,outcome,[10],inactive
same,Potency,[11],inactive
same,outcome,[12],inactive
same,max response,[13],4.15%
same,Potency,[14],inactive
OC1(c2ccc(Cl)cc2)CCNCC1,outcome,[1],inactive
same,outcome,[2],inactive
same,outcome,[3],inactive
same,outcome,[4],inactive
same,outcome,[5],inactive
same,outcome,[6],inactive
same,outcome,[7],inactive
same,Potency,[8],inactive
same,Potency,[9],inactive
same,outcome,[10],inactive
same,Potency,[11],inactive
same,outcome,[12],inactive
same,max response,[13],3.5%
same,Potency,[16],inactive
same,Potency,[14],inactive
[O]=[Mo](=[O])=[O],"viability change, negative = cytotoxic",[1],-2.25% [at 19 µM]
same,activation,[2],-6.48% [at 19 µM]
same,"activity change, negative = cytotoxicity",[3],-18.3% [at 15.8 µM]
same,activation (H2AX phosphorylation),[4],-3.3% [at 31.6 µM]
same,activation,[5],-0.622% [at 15.8 µM]
same,"activity change, negative = cytotoxicity",[6],-2.98% [at 31.6 µM]
same,"activity change, negative = cytotoxicity",[7],2.84% [at 15.8 µM]
same,cytotoxicity,[9],-18.1% [at 15.8 µM]
same,cytotoxicity increase,[11],-43.2% [at 15.8 µM]
same,"viability change, negative = cytotoxic",[12],2.7% [at 15.8 µM]
same,activity change,[16],"-37.6% [at 15.8 µM, stronger effect = higher value]"
same,cytotoxicity increase,[14],-8.07% [at 15.8 µM]
CCCC(=O)OC/C=C(\C)CCC=C(C)C,outcome,[1],inactive
same,outcome,[2],inactive
same,outcome,[3],inactive
same,outcome,[4],inactive
same,outcome,[5],inactive
same,outcome,[6],inactive
same,outcome,[7],inactive
same,Potency,[8],inactive
same,Potency,[9],inactive
same,Potency,[11],49 µM (active)
same,Potency,[15],inactive
same,outcome,[12],inactive
same,max response,[13],10.7%
same,Potency,[16],54.9 µM (active)
same,Potency,[14],inactive
C[C@@H](O)C(=O)O,outcome,[1],inactive
same,outcome,[2],inactive
same,outcome,[3],inactive
same,outcome,[4],inactive
same,outcome,[5],inactive
same,outcome,[6],inactive
same,outcome,[7],inactive
same,Potency,[8],inactive
same,Potency,[9],inactive
same,Potency,[11],inactive
same,Potency,[15],inactive
same,outcome,[12],inactive
same,max response,[13],3.5%
same,Potency,[16],inactive
same,Potency,[14],inactive
O=C(O)CNC(=O)CNC(=O)CNC(=O)CSC(=O)c1ccccc1,outcome,[1],inactive
same,outcome,[2],inactive
same,outcome,[3],inactive
same,outcome,[4],inactive
same,outcome,[5],inactive
same,outcome,[6],inactive
same,outcome,[7],inactive
same,Potency,[8],inactive
same,Potency,[9],inactive
same,outcome,[10],inactive
same,Potency,[11],inactive
same,outcome,[12],inactive
same,max response,[13],6.64%
same,Potency,[16],inactive
same,Potency,[14],inactive
C/C(CC(C)C)=N\O,outcome,[1],inactive
same,outcome,[2],inactive
same,outcome,[3],inactive
same,outcome,[4],inactive
same,outcome,[5],inactive
same,outcome,[6],inactive
same,outcome,[7],inactive
same,Potency,[8],inactive
same,Potency,[9],inactive
same,Potency,[15],inactive
same,outcome,[12],inactive
same,max response,[13],-0.628%
same,Potency,[16],inactive
same,Potency,[14],inactive

# From PubChem BioAssay (Tox21)
